The entries come from a sample that favours hits as a whole.
CHX counter: affects cycloheximide protein synthesis inhibition readout, counter-screen. max response, %. actives 12% (n = 300,000). cell reporter, cycloheximide protein synthesis inhibition counterscreen; in the data active = max response mostly above about 13%, no sharp cut-off; inactive = mostly below about 14%; note: read at 38.3 µM for the half of the compounds with a filed dose; 0% is about no effect
LmPK inhibitor: blocks Leishmania mexicana pyruvate kinase activity | purified LmPK, Kinase-Glo ATP luminescence, 1 h | Potency, µM (titrated, usually from 57.5 µM), without a hit: at the highest dose activity change, negative = inhibition, usual class: inhibitors | actives 0.37% (n = 290,000); note: potency is the fitted concentration of half-maximal effect; % is set by controls: 0 for no effect and ±100 for the full control effect
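In 50 mM imidazole pH 7.2 with 7 mM MgCl2, LmPK (0.1 nM) turned over PEP (0.5 mM) and ADP (0.1 mM) for 1 h at room temperature. Luciferase read-out of ATP.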
Tb PYK inh: T. brucei pyruvate kinase inhibition; TbPYK enzyme, Kinase-Glo Plus ATP luminescence, 45 min; Potency, µM (highest dose often 76.8 µM), for inactives: at the highest dose activity, negative = inhibition, usual class: inhibitors; actives 0.12% (n = 410,000); AID 624173; note: potency is the fitted concentration of half-maximal effect; % is set by controls: 0 for no effect and ±100 for the full control effect; nearly all actives have a fitted effect of over 50% in size
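Glycolytic pyruvate kinase of T. brucei was incubated with substrate, test compound and 130 uM ADP for 45 minutes at room temperature. Luminescent Kinase-Glo Plus signal was measured after 10 minutes.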
Shiga inhibitor: Shiga toxin inhibition; actives 9.2% (n = 290,000); inhibition, % at 38.7 µM; Vero cells, Shiga toxin protein synthesis inhibition reporter; AID 2315; in the data active = inhibition mostly above about 28%, no sharp cut-off; inactive = mostly below about 43%; note: 0% is about no effect
RE007 growth inh: less growth of the S. pombe RE007 Vpr strain. S. pombe RE007 Vpr strain, BacTiter-Glo ATP luminescence, 24 h. Potency, µM (top dose mostly 92.2 µM), without a hit: at the highest dose activity change, negative = less growth, most hits filed as inhibitors. actives 0.21% (n = 360,000). AID 651644; active = well fitted falling curve with a large enough effect; inconclusive = small, poorly fitted or top-dose-only effect; inactive = no such curve, though single readings can be large or run the other way; note: potency is the fitted concentration of half-maximal effect; % is set by controls: 0 for no effect and ±100 for the full control effect; nearly all actives have a fitted effect of over 50% in size
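Fission yeast RE007 carrying one integrated HIV-1 vpr copy, seeded at OD 0.01 in PMG+AL medium with 23 nL pinned compound. Grown 24 h at 30 degrees; viability read by BacTiter-Glo luminescence after 5 min.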
Giardia FBPA inh: Giardia lamblia aldolase inhibition | purified Giardia FBPA | Potency, µM (highest dose often 59.6 µM), without a hit: at the highest dose activity, negative = inhibition, usual class: inhibitors | actives 0.71% (n = 290,000); note: potency is the fitted concentration of half-maximal effect; % is set by controls: 0 for no effect and ±100 for the full control effect; nearly all actives have a fitted effect of over 55% in size
Target sequence (A8B2U2 whole entry, looked up): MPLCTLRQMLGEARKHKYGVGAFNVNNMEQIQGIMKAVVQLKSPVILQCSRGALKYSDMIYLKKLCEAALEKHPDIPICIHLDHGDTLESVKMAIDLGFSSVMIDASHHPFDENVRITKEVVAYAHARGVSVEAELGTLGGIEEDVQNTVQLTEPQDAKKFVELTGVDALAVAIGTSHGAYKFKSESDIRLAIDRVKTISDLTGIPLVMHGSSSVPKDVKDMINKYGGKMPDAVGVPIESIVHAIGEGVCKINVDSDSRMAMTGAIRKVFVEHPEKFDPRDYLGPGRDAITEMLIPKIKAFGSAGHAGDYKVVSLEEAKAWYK
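40 nM FBPA preincubated 10 min at RT with compound (up to 57.5 uM final), then substrate plus GAPDH/TPI/NAD/arsenate coupling and diaphorase/resazurin added. Fluorescence read after 20 min at RT, 525/598 nm.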
Numbers without * were called inactive; i = inactive; ? = inconclusive; / = no result given; + = active, no number; [ ] = another dose, or the depositor's remark. Unless noted, calls come from the whole dose curve; as a rule, active = well fitted curve in the direction sought with a large enough effect; inconclusive = small, poorly fitted or top-dose-only effect, or another doubt; inactive = no such curve, though single readings can be large; an effect the other way counts as inactive or inconclusive.

SMILES	CHX counter	LmPK inhibitor	Tb PYK inh	Shiga inhibitor	RE007 growth inh	Giardia FBPA inh
COCC(=O)Nc1nnc(-c2ccc(C(C)(C)C)cc2)s1	52*	-4%	3%	91*	0%	1%
O=C(c1ccc(C(=O)N2CCCc3ccccc32)s1)N1CCCc2ccccc21	-2	-1%	-6%	-13	-9%	8%
COc1ccccc1NC(=S)NC(=O)/C=C/c1ccco1	7	5%	-10%	9	-17%	-14%
COC(=O)CNC(=O)/C=C/c1ccc(OC)cc1	27*	-6%	2%	57*	5%	5%
Cc1ccc2nc(-c3ccccn3)[nH]c2c1	18*	22µM*	?	15	?	11%
O=Nc1c2nc3ccccc3n(O)c-2c2ccccc12	73*	-21%	/	115*	/	-7%
Cc1cc(C)c[n+](CC(=O)c2ccccc2)c1	0	-6%	4%	13	-12%	8%
O=C(O)c1ccc(N/N=C/c2ccc(-c3ccc(Br)cc3)o2)cc1	27*	-3%	-5%	39*	?	-3%
CN(C)S(=O)(=O)c1ccc2c(c1)N(CC(=O)NCc1ccccc1)C(=O)C1CCCCN21 (configuration not stated)	/	/	-3%	/	/	/
O=C(NCC1CCCO1)c1cc2ccccc2cc1O (configuration not stated)	/	/	3%	/	-19%	/
Cc1csc2nc(CSc3nc4ccccc4o3)c(Br)n12	52*	-18%	-9%	78*	-25%	-11%
Cc1ccc(C(=O)Nc2ccc(Cl)cn2)cc1S(=O)(=O)N1CCOCC1	35*	-4%	-1%	61*	-13%	15%
O=C(CCOc1ccccc1)NNC(=O)c1ccccc1	/	/	-14%	/	-8%	/
O=[N+]([O-])c1cccc(/C([O-])=C(/C(=S)Nc2ccccc2)[n+]2ccccc2)c1	80*	-1%	-12%	+	-16%	-20%
Cc1ccc(C)c(-c2nc3cc(N)ccc3o2)c1	11	-9%	-5%	28*	-14%	-9%
Cc1cc2c(cc1C)-c1nnnn1C(N1CCCC1)C(=O)N2 (configuration not stated)	/	/	/	/	4%	/
O=C(COC(=O)c1ccco1)c1ccccc1	48*	-1%	-6%	112*	-21%	7%
Cc1ccccc1C(=O)Nc1c(C)nc2ccccn2c1=O	/	/	2%	/	/	/
COc1ccc(C(=O)Nc2cccc(C(C)=O)c2)cc1OC	30*	?	-13%	45	7%	2%
COc1ccc(C(=O)N2CCCC(CCC(=O)NCc3ccc(F)c(F)c3)C2)o1 (configuration not stated)	26*	-14%	0%	94*	-8%	-7%
O=C(N=Nc1ccc(NOC(=O)c2ccccc2Br)cc1)c1ccccc1O	6	?	/	18	/	?
O=C(c1cccn1-c1nnc(N2CCCC2)s1)N1CCN(c2ccccc2)CC1	/	/	-11%[15.4 µM]	/	/	/
CC(=O)c1ccccc1OCCOc1ccccc1C(C)=O	2	-4%	1%	-2	-8%	7%
CCc1nc2c(OCc3ccc(F)c(F)c3)cccn2c1N(C)C(=O)c1cccs1	/	/	-13%	/	-8%	/
COc1ccccc1CC(=O)Nc1ncc(C)s1	1	-5%	-4%	17	-5%	16%
SMILES	CHX counter	LmPK inhibitor	Tb PYK inh	Shiga inhibitor	RE007 growth inh	Giardia FBPA inh
O=C(CC(c1ccccc1O)N1CCCCC1)N1CCCCC1 (configuration not stated)	41*	-12%	/	35*	-3%[3.69 µM]	3%
CCN1CCN(c2ccc(NC(=O)c3ccco3)cc2Cl)CC1	27*	0%	0%	59*	-22%	11%
CC1CCN(C(=S)Nc2ccc(SC(F)F)cc2)CC1	59*	1%	2%	64*	13%	2%
O=C(Cc1ccccc1[N+](=O)[O-])OCc1cccc([N+](=O)[O-])c1	32*	-2%	/	92*	/	/
CC(=O)c1cccc(NC(=S)NC(=O)c2cccc(Cl)c2)c1	30*	0%	-7%	+	23%	?
CC1=C(C(=O)OC2CCCCCC2)C(c2ccc(C)o2)C2=C(CCCC2=O)N1 (configuration not stated)	9	2%	1%	+	-10%	-4%
COc1ccc(C(C#N)=Cc2ccc(N(C)CCC#N)cc2)cc1	/	/	2%	/	5%	/
CCN(CC)CCCNC(=O)Cn1c(-c2cccs2)cc2cc(Cl)ccc21	/	/	-12%	/	/	/
Cc1ccc(-c2nn(C)c(=O)c3ccccc23)cc1S(=O)(=O)NCCCN(C)C	/	/	-4%	/	/	/
Cc1nc(CC(=O)c2ccc(O)cc2O)cs1	12	-1%	?	30	-2%	0%
C[C@H](NS(=O)(=O)c1ccc(Cl)cc1)C(=O)OCC(=O)NC(=O)Nc1ccc2c(c1)OCCO2	101*	-4%	-8%	127*	21%	-7%
O=C(/C=C/Nc1ccccc1)c1ccccc1	27*	7.9µM*	-22%	29	?	-4%
Cc1cc(C)c2c(N)c(C(=O)Nc3ccc(C)c(C)c3)sc2n1	33*	2%	-3%	124*	-15%	-10%
O=C1C2C3C=CC(C4CC34)C2C(=O)N1/N=C/c1cccs1 (configuration not stated)	51*	4%	-10%	49*	-5%	-9%
O=C(O)c1ccc(COc2ccc(Cl)cc2)o1	24*	-9%	-2%	42	15%	21%
COc1ccc(NC(=O)C(c2ccccn2)N(C(C)=O)c2ccc(C)cc2)cc1 (configuration not stated)	16*	-3%	4%	60*	-6%	-11%
CCCCCCC1Cc2cc(OC)c(OC)cc2C(C(C(=O)OCC)C(=O)OCC)O1 (configuration not stated)	/	/	/	/	/	2%[12.9 µM]
COc1cccc(CC(=O)Nc2ccc3c(c2)CCC3)c1	9	3%	-7%	35	-5%	-1%
Cc1ccccc1-c1noc(N)c1C#N	3	4%	-18%	-2	-3%	-9%
CN1CCN(C(=O)c2cc3cc(F)ccc3[nH]2)CC1	16	-3%	-8%	-7	-11%	6%

Screening data deposited in PubChem BioAssay by National Center for Advancing Translational Sciences (NCATS).
